An excerpt weighted towards active compounds, which were near 9.4% of everything screened.
FLuc counter: counter-screen for miR-21 project: firefly luciferase inhibitors or activators; Potency, µM (titrated, usually from 57.5 µM), without a hit: at the highest dose activity change, negative = inhibition, hits mostly inhibitors; purified FLuc, Km substrates, luminescence inhibition; P08659; 360,000 tested, 6.9% active;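 further: plate controls were vehicle for no effect and reference inhibitor for full effect; nearly all actives have a fitted effect of over 55% in size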
Target sequence (P08659 whole entry, looked up): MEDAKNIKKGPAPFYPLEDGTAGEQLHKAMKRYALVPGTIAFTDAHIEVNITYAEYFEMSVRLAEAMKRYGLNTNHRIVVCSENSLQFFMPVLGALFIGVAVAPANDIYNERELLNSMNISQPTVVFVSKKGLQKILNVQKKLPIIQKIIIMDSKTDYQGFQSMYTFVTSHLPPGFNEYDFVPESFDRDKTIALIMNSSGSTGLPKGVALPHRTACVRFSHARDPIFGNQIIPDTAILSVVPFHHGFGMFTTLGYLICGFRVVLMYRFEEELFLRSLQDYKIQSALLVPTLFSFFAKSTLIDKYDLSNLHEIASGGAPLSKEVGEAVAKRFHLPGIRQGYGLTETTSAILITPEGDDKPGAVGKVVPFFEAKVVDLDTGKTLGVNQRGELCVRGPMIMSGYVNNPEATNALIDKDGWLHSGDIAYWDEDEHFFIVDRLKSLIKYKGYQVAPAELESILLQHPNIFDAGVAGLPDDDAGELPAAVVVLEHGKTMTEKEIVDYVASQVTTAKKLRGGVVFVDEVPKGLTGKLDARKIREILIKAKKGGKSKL
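Purified P. pyralis luciferase (10nM final) with 10uM D-luciferin and 10uM ATP (Km levels) in 50mM Tris acetate pH 7.5, 10mM Mg acetate, 0.01% Tween-20, 0.05% BSA; qHTS 6-point titration, ~60 µM downward; luminescence read.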
ELG1 repair inh: blocks ELG1-dependent DNA repair in HEK293T cells; 330,000 tested, 2.3% active; Potency, µM (titrated, usually from 46.1 µM), inactives show top-dose activity change, negative = inhibition, hits mostly inhibitors; HEK293T ELG1-luciferase reporter, luminescence, 16 h; DNA damage induced by 5-fluorouridine; AID 504467; further: on the % scale 0 is the no-effect control and ±100 the full control effect; nearly all actives have a fitted effect of over 55% in size
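Cells (2,000 per well) received 5-fluorouridine plus test compound or DMSO and were incubated 16 hr at 37 °C, 5% CO2. Luciferase activity was read by luminescence 30 min after ONE-Glo addition; signal suppression marked inhibition of damage-induced ELG1 function.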
Rab9 promoter act: activators of Rab9 promoter | Huh7 Rab9 promoter-luciferase reporter, luminescence, 24 h | Potency, µM (series often up to 9.22 µM), for the others: top-dose activation, negative = inhibition, hits mostly activators | 320,000 tested, 2.8% active; further: % of control where 0% means no effect; nearly all actives have a fitted effect of over 60% in size
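Luciferase signal after 10 min detection reagent at ambient indicates Rab9 promoter upregulation; stably transfected Huh7 cells were treated 24 h with compound in DMSO at 37 °C, 5% CO2.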
NPC1 prom act: NPC1 promoter activation. Potency, µM (series often up to 9.22 µM), for the others: top-dose activation, most hits filed as activators. Huh7 NPC1 promoter luciferase reporter, 24 h. 320,000 tested, 2.4% active. AID 485313; further: % of control where 0% means no effect; nearly all actives have a fitted effect of over 60% in size
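Huh7 reporter cells (NPC1 promoter driving luciferase) are dosed with compound for 24 h at 37 °C, 5% CO2; luciferase detection reagent is then added and luminescence measured after 10 min at ambient temperature.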
ELG1 genotox: inducers of genotoxicity in HEK293T ELG1-luciferase cells | HEK293T ELG1-luciferase reporter, luminescence, 16 h | Potency, µM (series often up to 46 µM), inactives show at the highest dose activity change, positive = activation, actives largely listed as activators | 330,000 tested, 1.3% active; further: % of control where 0% means no effect; nearly all actives have a fitted effect of over 60% in size
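Genotoxicity was scored as increased ELG1-luciferase reporter signal, measured by ONE-Glo luminescence (30 min, room temperature). Compound or vehicle exposure of the HEK293T reporter cells lasted 16 hr at 37°C.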
SMN2 splice enh: increases expression of the SMN2 splice variant; HEK293 SMN2-luciferase splicing reporter, luminescence, 30-36 h; Potency, µM (titrated, usually from 46.1 µM), for inactives: at the highest dose activity change, positive = activation, most hits filed as activators; 210,000 tested, 2.8% active; further: % of control where 0% means no effect; nearly all actives have a fitted effect of over 55% in size
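HEK293 cells carry an SMN2 minigene-luciferase reporter in which exon 7 inclusion puts luciferase in frame. Cells were seeded at 2000 cells/well, attached for 10-12 hours, then exposed to compounds for 30-36 hours at 37C before ONE-Glo luminescence.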
* hit, by the source's call; ? = inconclusive; . = not tested or not shown; [ ] = another dose, or the depositor's remark. The call rests on the fitted dose curve; in most records, active means well fitted curve in the direction sought with a large enough effect; inconclusive means small, poorly fitted or top-dose-only effect, or another doubt; inactive means no such curve, though single readings can be large; an effect the other way counts as inactive or inconclusive. Potency means the concentration at half of the fitted maximal effect.

SMILES	FLuc counter	ELG1 repair inh	Rab9 promoter act	NPC1 prom act	ELG1 genotox	SMN2 splice enh
CCN(C[C@H]1N[C@@](Cc2ccccc2)(C(=O)OC)[C@H]2C(=O)N(C)C(=O)[C@@H]12)S(=O)(=O)c1ccc(OC(F)(F)F)cc1	.	21µM*	.	.	-10%	.
Cc1c(C(=O)Nc2ccc(F)cc2F)oc2ccc3c(c12)C(=O)CC(C)(C)O3	1.1µM*	.	.	.	.	.
O=C(N/N=C/c1ccccc1O)c1cccc(C(F)(F)F)c1	?	?	-26%	-25%	?	-103%
NC(=O)CSc1nc(-c2ccccc2Cl)ns1	?	?	3.2µM*	?	13%	?
CC1CCc2[nH]c3ccc(C(=O)NCC4CCCO4)cc3c2C1 (stereo not drawn)	9.5µM*	?	?	23%	8%	.
COc1ccc2cc(CN(Cc3ccco3)C(=S)NCC3CCCO3)c(=O)[nH]c2c1 (stereo not drawn)	0%	23µM*	-9%	-8%	-8%	-4%
CCCc1nn2c(=O)cc(COC(=O)c3ccc(NC(=O)c4cccs4)cc3)nc2s1	0%	.	.	.	.	.
Cc1nn2c(NCCN3CCOCC3)c3c(nc2c1-c1ccccc1)CCCC3	1%	16µM*	-5%	-7%	-12%	.
COc1ccc(OC)c(NC(=O)Cc2c(C(=O)O)n(C)c3ccc(C)cc23)c1	?	.	.	.	.	18%
O=C(Nc1ccc2c(c1)C(=O)N(CC1CCCO1)C2=O)c1ccc(Cl)c(Cl)c1 (stereo not drawn)	5.4µM*	9.2µM*	-13%	-8%	14%	-78%
N/C(=N\N=C\c1ccc(Br)o1)c1nonc1N	12µM*	?	1.3µM*	2.5µM*	?	.
Cc1ccc(NC(=O)c2ccccc2NS(=O)(=O)c2ccc(Cl)s2)cc1S(=O)(=O)N1CCOCC1	?	23µM*	-4%	0%	-6%	-64%
CCn1cnc2cc(NC(=O)c3ccco3)ccc21	11µM*	?	1.6µM*	2.8µM*	18µM*	5µM*
CCC(N=c1cc(-c2ccc(OC)c(OC)c2)oc2ccc(C)cc12)C(=O)O (stereo not drawn)	-11%	?	-4%	-1%	4%	3%
O=C(c1ccc(C(F)(F)F)cc1)n1ccc(-c2cccs2)n1	15µM*	-9%	1%	-3%	0%	.
COc1cc(-c2nnc(SCc3c(F)cccc3Cl)o2)cc(OC)c1OC	0%	?	0%	-2%	1%	4%
O=C(O)CC(NC(=O)c1sc2ccccc2c1Cl)c1ccc(OC2CCCC2)cc1 (stereo not drawn)	15µM*	-9%	8%	-2%	2%	-27%
O=C(/C=C/Nc1ccc(F)cc1Br)c1ccccc1	0.085µM*	?	0.11µM*	0.5µM*	0.16µM*	-45%
O=C(Nc1ccc(-c2csc(Nc3ccccc3)n2)cc1)c1cccc(C(F)(F)F)c1	-2%	?	-4%	-6%	-7%	.
C/C(=N\N=C(/N)c1nonc1N)c1ccc2c(c1)OCO2	2.7µM*	?	0.89µM*	0.63µM*	?	.
Cn1cnc(C(=O)NC2CCN(C(=O)OC(C)(C)C)CC2)c1C(=O)NC1CCN(C(=O)OC(C)(C)C)CC1	.	10µM*	.	.	-6%	.
O=C(CCS(=O)(=O)c1ccccc1)Nc1ccc2c(c1)OCO2	27µM*	?	?	?	?	.
N#C/C(=N\Nc1ccc(Cl)c(Cl)c1)C(=O)C1CC1	27µM*	?	?	?	8%	.
Cn1cccc1C(=O)N1CCC[C@@]2(CCN(C(=O)Nc3cccc(F)c3)C2)C1	.	.	.	.	.	-2%
COc1cccc(-c2nc3c(C#N)c[nH]n3c2NC2CCCC2)c1OC	-16%	.	.	.	.	.
SMILES	FLuc counter	ELG1 repair inh	Rab9 promoter act	NPC1 prom act	ELG1 genotox	SMN2 splice enh
Cc1ccccc1NC(=S)N/N=C/C(C)c1ccccc1 (stereo not drawn)	-14%	-16%	-1%	-14%	0%	-12%
O=C(Nc1ccc(Br)cc1)c1cc(S(=O)(=O)N2CCc3ccccc32)ccc1F	-2%	.	.	.	.	.
Cc1ccccc1N(C)C(=O)c1noc2c1COc1ccccc1-2	-7%	.	.	.	.	.
COc1ccc(N2CCN(Cc3nc4c(c(=O)[nH]c(=O)n4C)n3CC(C)C)CC2)cc1	-4%	.	.	.	.	-2%
COCn1c(COc2ccc3ccccc3c2)nc2ccccc21	2.4µM*	?	2.5µM*	2.8µM*	?	11µM*
CCc1ccc(NCc2cc3ccc(OC)cc3n(CC(=O)Nc3ccc(F)cc3F)c2=O)cc1	6%	.	.	.	.	.
O=c1[nH]c(SCc2c(Cl)c(Cl)c(Cl)c(Cl)c2Cl)nc(=S)[nH]1	.	.	.	.	.	15%[9.22 µM]
O=S(=O)(c1ccc2ccccc2c1)N1CCN(C(=S)Nc2ccc(F)cc2)CC1	2%	18µM*	-2%	1%	-2%	-35%
C=CCc1ccccc1OCc1nc2ccc(C)cc2[nH]1	?	.	.	.	.	-17%
C/C(=N/N=C(/C)c1cccs1)c1cccs1	4.8µM*	?	?	?	?	.
C=CC1=C2C=C(C3CC3)N(C3CCCC3)C=C2C(=O)C(C)(OC(=O)c2ccco2)C1=O (stereo not drawn)	.	.	.	.	.	-3%[9.22 µM]
CC(/C=N/NC(=O)c1nnn(-c2nonc2N)c1C(C)C)=C\c1ccccc1	1.5µM*	?	?	?	3%	.
Cn1c(/C(C#N)=C/c2ccccc2Br)nc2ccccc21	7.6µM*	.	.	.	.	5%
CCOC(=O)c1sc(=NC(=O)c2cccc(OC)c2)n(C)c1C	?	?	1.6µM*	3.5µM*	15%	.
Cc1c(CCC(=O)O)c(=O)oc2cc(OCc3cccc(F)c3)ccc12	?	6%	2%	0%	2%	.
CC1CN(C(=O)N2CCC(C(=O)NCc3ccccc3F)CC2)c2cc(Cl)ccc2O1 (stereo not drawn)	-17%	.	.	.	.	.
CN(C)c1ccc(C2C3=C(CCCC3=O)OC3=C2C(=O)CCC3)cc1	0%	18%	-8%	-2%	1%	5%
Cc1ccc(NC(=O)ON=C2CCCC2)cc1	8.5µM*	?	3.5µM*	?	21µM*	?
COc1ccc(-c2nnc(N)s2)cc1	17µM*	?	23%	22%	?	11%
Cc1c(CC(=O)NCc2ccc(F)cc2)c(=O)oc2cc(O)c(Cl)cc12	-4%	.	.	.	.	5%
CC(=O)N1CCc2c(sc3c2c(=O)n(-c2ccccc2C)c(=O)n3CC(=O)Nc2ccccc2)C1	-9%	.	.	.	.	8%
Fc1ccccc1-c1nnc2ccc3ccccc3n12	-15%	4%	-1%	5%	-2%	.
CCOC(=O)N1CCc2c(sc(NCc3ccc(OC)c(OC)c3OC)c2C(=O)Nc2ccc(OC)cc2OC)C1	15µM*	.	.	.	.	.

From PubChem
